Measured values reported in PMC4336329 (PLoS ONE, 2015).
About 14,000 (4.5%) of roughly 310,000 compounds showed an effect of 50% or more. Effects have a minus sign here. The entries come from a sample that favours strong results as a whole.

target: human ether-à-go-go-related gene (hERG) potassium channel (human, UniProt Q12809); assay: primary screen, population patch clamp on CHO cells stably expressing hERG; higher = less effect of the substance
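Further: peak tail current of the secondary pulse compared with the same well before compound.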

human ether-à-go-go-related gene (hERG) potassium channel, sequence (Q12809 whole entry, looked up): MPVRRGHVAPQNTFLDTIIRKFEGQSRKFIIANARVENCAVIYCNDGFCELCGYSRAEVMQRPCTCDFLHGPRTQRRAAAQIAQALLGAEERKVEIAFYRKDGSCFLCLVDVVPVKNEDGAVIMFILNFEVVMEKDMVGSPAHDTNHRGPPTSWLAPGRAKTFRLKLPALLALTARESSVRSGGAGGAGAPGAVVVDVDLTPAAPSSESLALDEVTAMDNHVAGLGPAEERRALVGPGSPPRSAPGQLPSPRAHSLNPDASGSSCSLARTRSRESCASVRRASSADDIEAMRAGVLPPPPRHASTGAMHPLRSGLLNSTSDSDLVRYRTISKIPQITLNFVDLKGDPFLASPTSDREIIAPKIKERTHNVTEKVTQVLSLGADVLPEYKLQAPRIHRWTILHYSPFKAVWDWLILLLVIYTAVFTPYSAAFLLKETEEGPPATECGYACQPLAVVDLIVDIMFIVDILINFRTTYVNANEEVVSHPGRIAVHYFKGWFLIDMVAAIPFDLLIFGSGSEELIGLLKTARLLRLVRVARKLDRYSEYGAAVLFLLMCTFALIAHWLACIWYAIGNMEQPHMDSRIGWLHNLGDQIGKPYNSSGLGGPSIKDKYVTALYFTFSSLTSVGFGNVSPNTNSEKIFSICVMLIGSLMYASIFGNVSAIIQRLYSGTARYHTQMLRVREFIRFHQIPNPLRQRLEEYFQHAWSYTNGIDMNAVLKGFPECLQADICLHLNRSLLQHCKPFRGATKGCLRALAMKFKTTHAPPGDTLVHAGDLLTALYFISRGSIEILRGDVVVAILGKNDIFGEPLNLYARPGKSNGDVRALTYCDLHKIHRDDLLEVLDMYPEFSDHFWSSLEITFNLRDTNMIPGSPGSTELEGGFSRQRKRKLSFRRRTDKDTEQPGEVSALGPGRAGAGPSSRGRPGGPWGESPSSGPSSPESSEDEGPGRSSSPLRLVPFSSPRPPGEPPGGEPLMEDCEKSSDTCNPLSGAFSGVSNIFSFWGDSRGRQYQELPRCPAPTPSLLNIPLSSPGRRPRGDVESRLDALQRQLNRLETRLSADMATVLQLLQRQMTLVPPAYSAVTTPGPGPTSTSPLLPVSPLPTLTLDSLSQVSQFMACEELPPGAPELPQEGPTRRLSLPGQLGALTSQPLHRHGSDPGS

First: Cc1cc(C)c(NC(=O)CSc2nnc(CN3CCOCC3)n2C)c(C)c1
Second: Cc1cc(C)c(NC(=O)COC(=O)CCn2c(C)csc2=O)c(C)c1
The “hERG current change (%, negative = inhibition) at 10uM” value of the first is higher: 13.5% for the first, -10.6% for the second.

First: COc1ccc(C(C(=O)NC2CCCC2)N(C(=O)c2ccoc2C)c2ccccc2)cc1 (centres unmarked)
Second: COc1ccc(C)cc1NC(=O)C(c1ccccc1)N1CCNC(=O)C1 (centres unmarked)
The “hERG current change (%, negative = inhibition) at 10uM” value of the first is higher: -3.9% for the first, -5.31% for the second.

First: CC(=O)c1ccc(S(=O)(=O)N2CCN(CC(=O)NC(=O)NC3CCCCC3)CC2)cc1
Second: CC(=O)c1ccc(S(=O)(=O)N2CCN(CC(=O)Nc3ccccc3C(=O)NC3CC3)CC2)cc1
The “hERG current change (%, negative = inhibition) at 10uM” value of the first is higher: -16.8% for the first, -75.4% for the second.

Compared with `O=C(CN1CCN(S(=O)(=O)c2ccccc2)CC1)Nc1ccccc1C(=O)NC1CC1`, `COc1cccc(C(=O)NCC2CCCN2S(=O)(=O)c2ccccc2)c1` (centres unmarked) is higher in “hERG current change (%, negative = inhibition) at 10uM” value: -27.1% for the first, 2.72% for the second.

Compared with `CCn1c(SCC(=O)NC2CCCCC2)nnc1-c1cc2cccc(OC)c2o1`, `COc1cccc(CNS(=O)(=O)c2c(C(=O)N3CCCCC3)c(C)n(C)c2C)c1` is higher in “hERG current change (%, negative = inhibition) at 10uM” value: -26% for the first, 9.63% for the second.

Going from `CCCCn1c(SCC(=O)NCc2ccco2)nc2cc(S(N)(=O)=O)ccc21` to `NC(=O)CSc1nc2sc(-c3ccccc3)cc2c(=O)n1N`, the “hERG current change (%, negative = inhibition) at 10uM” value rises from -7.32% to 11%.

Compared with `COc1ccc(NC(NC(=O)c2cccnc2)C(Cl)(Cl)Cl)cc1` (centres unmarked), `COc1ccc(C(=O)N/C(=C\c2ccc3c(c2)OCO3)C(=O)Nc2ccc(C(=O)O)cc2)cc1` is lower in “hERG current change (%, negative = inhibition) at 10uM” value: 29.3% for the first, 17.8% for the second.

Going from `Cl.OCCN1CCN(CC(O)COc2ccc(-c3ccccc3)cc2)CC1` (centres unmarked) to `OC(COc1ccc(-c2ccccc2)cc1)CN1CCOCC1` (centres unmarked), the “hERG current change (%, negative = inhibition) at 10uM” value rises from -45.9% to -19.7%.

Going from `OC1CCCN(CC(O)COc2ccc(-c3ccccc3)cc2)C1` (centres unmarked) to `CC1CCCN(CC(O)COc2ccc(-c3ccccc3)cc2)C1` (centres unmarked), the “hERG current change (%, negative = inhibition) at 10uM” value falls from -52.9% to -73.4%.

Going from `CC1CCCN(CC(O)COc2ccc3c(c2)OCO3)C1.Cl` (centres unmarked) to `CC1CCCN(CC(O)COc2ccc(Cl)cc2)C1.Cl` (centres unmarked), the “hERG current change (%, negative = inhibition) at 10uM” value falls from -15.1% to -69.2%.

Compared with `CC(=O)c1ccc(OCC(O)CN2CCCC(C)C2)cc1.Cl` (centres unmarked), `CC1CCCN(C(=O)COc2ccc(-c3ccccc3)cc2)C1` (centres unmarked) is lower in “hERG current change (%, negative = inhibition) at 10uM” value: -1.2% for the first, -35.5% for the second.

Going from `C=CCNC(=O)CCCOc1cc(C)ccc1C` to `CC(C)c1ccc(C(=O)NCCCN(C)C)cc1`, the “hERG current change (%, negative = inhibition) at 10uM” value falls from -9.84% to -17.1%.

First: CC(C)(O)CCc1c(-c2ccc(O)cc2O)oc2c3c(cc(O)c2c1=O)OC(C)(C)C=C3
Second: Cc1cc(=O)oc2c3c(cc(OCC(=O)NCc4ccncc4)c12)OC(C)(C)CC3
The “hERG current change (%, negative = inhibition) at 10uM” value of the first is higher: 13.7% for the first, -27.7% for the second.

Going from `CC1(C)Cc2nc3oc4c(=O)n(CC(=O)Nc5ccccc5)cnc4c3cc2CO1` to `CCc1cc(=O)oc2c3c(cc(OCC(=O)NCc4ccncc4)c12)OC(C)(C)CC3`, the “hERG current change (%, negative = inhibition) at 10uM” value falls from 5.24% to -34.4%.

Going from `O=C(O)c1cc(NC(=O)c2cccc(C(=O)Nc3cc(C(=O)O)cc(C(=O)O)c3)c2)cc(C(=O)O)c1` to `O=C(Nc1ccc(C(=O)NCCCN2CCN(c3ccccc3)CC2)cc1)C1=CSCCO1`, the “hERG current change (%, negative = inhibition) at 10uM” value falls from 15.8% to -38.2%.

Going from `CCc1noc(C)c1C(=O)N1CCCC(CCC(=O)NCc2ccc(F)c(F)c2)C1` (centres unmarked) to `Cc1ccc(C(=O)NCc2ccc3c(c2)OCO3)cc1S(=O)(=O)N1CCCCC1`, the “hERG current change (%, negative = inhibition) at 10uM” value falls from -0.135% to -26.4%.

First: O=S(=O)(c1cc(Cl)ccc1Br)N1CCCCC1
Second: O=C(C1CCN(S(=O)(=O)c2ccc(Cl)cc2)CC1)N1CCCCCCC1
The “hERG current change (%, negative = inhibition) at 10uM” value of the first is lower: -22.9% for the first, -16.1% for the second.

Compared with `CCc1cc(=O)oc2c3c(cc(OCC(=O)NCCCOC)c12)OC(C)(C)CC3`, `CCc1cc(=O)oc2c3c(cc(OCC(=O)NCCCn4ccnc4)c12)OC(C)(C)CC3` is lower in “hERG current change (%, negative = inhibition) at 10uM” value: 8.45% for the first, -51.1% for the second.

Going from `CCCc1cc(=O)oc2c3c(cc(OCC(=O)NCCCn4ccnc4)c12)OC(C)(C)CC3` to `Cc1cc(=O)oc2c3c(cc(OCC(=O)NCCCn4ccnc4)c12)OC(C)(C)CC3`, the “hERG current change (%, negative = inhibition) at 10uM” value rises from -73.9% to -32.1%.

Going from `CCCCc1cc(=O)oc2c3c(cc(OCC(=O)NCCCO)c12)OC(C)(C)CC3` to `CCCc1cc(=O)oc2c3c(cc(OCC(=O)NCCN4CCOCC4)c12)OC(C)(C)CC3`, the “hERG current change (%, negative = inhibition) at 10uM” value falls from -18.1% to -18.3%.

Compared with `CCCc1cc(=O)oc2c3c(cc(OCC(=O)NCc4ccncc4)c12)OC(C)(C)CC3`, `O=C(NCc1ccc2c(c1)OCO2)c1ccc(Br)cc1` is higher in “hERG current change (%, negative = inhibition) at 10uM” value: -65% for the first, -19.8% for the second.

Going from `Cc1cc(C)c(N=C2SCC(=O)N2Cc2ccco2)c(C)c1` to `Cc1ccccc1-n1c(-c2ccco2)nc2ccccc2c1=O`, the “hERG current change (%, negative = inhibition) at 10uM” value rises from -14% to 1.78%.

Compared with `Cc1ccc(-n2ncc3c(NCCCN4CCOCC4)ncnc32)c(C)c1`, `Cc1ccc(C(=O)NCCCN2CCOCC2)cc1` is higher in “hERG current change (%, negative = inhibition) at 10uM” value: -10.3% for the first, 3.81% for the second.

Going from `Cc1cc(NC(=O)COC(=O)c2cc(S(=O)(=O)N(C)c3ccccc3)ccc2Cl)no1` to `CN(C)S(=O)(=O)c1ccc(Cl)c(NC(=O)COC(=O)CN2C(=O)C3CCCCC3C2=O)c1` (centres unmarked), the “hERG current change (%, negative = inhibition) at 10uM” value rises from 0.766% to 6.74%.

Compared with `Cn1cnc2c1c(=O)n(CC(O)CO)c(=O)n2C` (centres unmarked), `COC(=O)c1cnc(SCc2ccc([N+](=O)[O-])cc2)n1C` is lower in “hERG current change (%, negative = inhibition) at 10uM” value: 23% for the first, -32% for the second.

First: O=C(Cn1cc2c(n1)CCCCC2)N1CCCCC1
Second: O=C(Cn1cc2c(n1)CCCC2)N1CCCC1
The “hERG current change (%, negative = inhibition) at 10uM” value of the first is lower: 2.46% for the first, 5.98% for the second.

Going from `CCOC(=O)N1CCN(C(=O)Cn2cc3c(n2)CCCC3)CC1` to `Cc1ccc(C(=O)NCCN2CCCC2)cc1.Cl`, the “hERG current change (%, negative = inhibition) at 10uM” value rises from -72.4% to -5.44%.

Compared with `OCCN(CCCn1c(C(F)(F)F)nc2ccccc21)c1nc(CN2CCCCC2)cs1`, `OCCN(CCCn1c(-c2ccncc2)nc2ccccc21)c1nc(CN2CCCCC2)cs1` is higher in “hERG current change (%, negative = inhibition) at 10uM” value: -19% for the first, 23.4% for the second.

Compared with `CC(=O)OCCN(CCCn1c(-c2ccncc2)nc2ccccc21)c1nc(CN2CCCCC2)cs1`, `COc1ccc(-c2cn(CCN)c(-c3ccncc3)n2)cc1` is higher in “hERG current change (%, negative = inhibition) at 10uM” value: -58.5% for the first, 5.87% for the second.

Going from `CC1CN=C(Nc2ccccc2)S1` (centres unmarked) to `CCC1CCCCN1S(=O)(=O)c1ccccc1` (centres unmarked), the “hERG current change (%, negative = inhibition) at 10uM” value falls from 7.23% to -13%.

First: O=[N+]([O-])c1ccc(SCCc2cc[nH+]cc2)cc1.[Cl-]
Second: O=[N+]([O-])c1ccc(SCCc2ccncc2)cc1
The “hERG current change (%, negative = inhibition) at 10uM” value of the first is higher: -53.7% for the first, -63.7% for the second.

Compared with `O=[N+]([O-])c1ccc(SCCc2ccccn2)cc1`, `O=c1ccnc(SCCc2ccc([N+](=O)[O-])cc2)[nH]1` is higher in “hERG current change (%, negative = inhibition) at 10uM” value: -44.3% for the first, -34% for the second.

Compared with `Fc1ccc(SCCc2ccncc2)cc1`, `Cn1c(SCCc2ccc([N+](=O)[O-])cc2)nccc1=O` is lower in “hERG current change (%, negative = inhibition) at 10uM” value: -29.9% for the first, -59.9% for the second.

Compared with `O=C(COC(=O)CSc1ccc([N+](=O)[O-])cc1)NCCCc1ccccc1`, `O=C(COC(=O)CSc1ccc([N+](=O)[O-])cc1)NCCc1ccccc1` is higher in “hERG current change (%, negative = inhibition) at 10uM” value: 4.5% for the first, 5.52% for the second.

Compared with `COc1ccc(C)cc1Cn1c(S(C)(=O)=O)nc2ccccc21`, `CCN(CC)C(=O)/C(=C\c1ccc(Br)cc1)NC(=O)c1ccccc1OC` is lower in “hERG current change (%, negative = inhibition) at 10uM” value: -9.64% for the first, -27.3% for the second.

Compared with `Cc1cccc(N2CCN(C(=O)CCN3C(=O)C4C5C=CC(C5)C4C3=O)CC2C)c1` (centres unmarked), `CC1CCN(S(=O)(=O)c2ccc3[nH]c(=O)ccc3c2)CC1` is higher in “hERG current change (%, negative = inhibition) at 10uM” value: -18.2% for the first, -5.5% for the second.

First: CCN1CN(CCc2ccccc2)CNC1=S
Second: C=CCN(c1ccc(C(=O)NCCc2ccccc2)cc1)S(C)(=O)=O
The “hERG current change (%, negative = inhibition) at 10uM” value of the first is higher: 5.61% for the first, -6.23% for the second.

Compared with `Cc1ccc(-n2nc3c(c2NC(=O)c2ccc4c(c2)OCO4)CS(=O)C3)cc1` (centres unmarked), `CCN(CC)C(=O)/C(=C/c1ccc2c(c1)OCO2)NC(=O)c1ccc(Br)cc1` is lower in “hERG current change (%, negative = inhibition) at 10uM” value: 7.09% for the first, -70.5% for the second.

Compared with `CCN(CC)C(=O)/C(=C\c1ccc2c(c1)OCO2)NC(=O)c1ccc(Br)cc1`, `Cc1ccc(C(=O)NCCCN2CCN(CCCNC(=O)c3ccc(C)cc3)CC2)cc1` is lower in “hERG current change (%, negative = inhibition) at 10uM” value: -63.5% for the first, -67.5% for the second.

Compared with `CCC1CCCCN1S(=O)(=O)c1ccc2[nH]c(=O)ccc2c1` (centres unmarked), `CCc1cc(Br)ccc1N1C(=O)C2CC=CCC2C1=O` (centres unmarked) is higher in “hERG current change (%, negative = inhibition) at 10uM” value: -60.1% for the first, 5.21% for the second.

Going from `CC(C)(C)c1ccc(C(=O)NCCCN2CCN(CCCNC(=O)c3ccc(C(C)(C)C)cc3)CC2)cc1` to `CC(C)c1ccc(C(=O)NCCCN2CCN(CCCNC(=O)c3ccc(C(C)C)cc3)CC2)cc1`, the “hERG current change (%, negative = inhibition) at 10uM” value falls from -63.6% to -84.3%.

Compared with `CC(C)(C)c1ccc(C(=O)NCCN2CCOCC2)cc1`, `CC(C)(C)c1ccc(C(=O)NCCN2CCCC2)cc1.Cl` is lower in “hERG current change (%, negative = inhibition) at 10uM” value: 1.01% for the first, -6.48% for the second.

First: CN1CCN(CCCNC(=O)c2ccc(NC(=O)C3=CSCCO3)cc2)CC1
Second: O=C(Nc1ccc(C(=O)NCCCN2CCN(c3ccc(F)cc3)CC2)cc1)C1=CSCCO1
The “hERG current change (%, negative = inhibition) at 10uM” value of the first is higher: 11.5% for the first, -54% for the second.

Compared with `CC(C)c1ccc(C(=O)NCCCN2CCOCC2)cc1`, `O=C(N/N=C/c1ccc(O)cc1)c1csc2c1CCCC2` is lower in “hERG current change (%, negative = inhibition) at 10uM” value: -5.2% for the first, -19.7% for the second.

`COc1cccc(-n2c(C)n[nH]c2=O)c1` was tested, and the “hERG current change (%, negative = inhibition) at 10uM” value was 14.1%.
